# In PubChem BioAssay (NCATS):
# Activity calls are given as the source filed them. Calls follow the shape of the full dose curve.
# Experiment: Cell Proliferation Assay Versus the ED40515 IL2 Dependent ATL cell lines (AID 1053195)
# Details: ED40515 IL2-dependent ATL cells
# Excerpt: Adult T-cell leukemia (ATL) develops in individuals infected with human T-cell lymphotropic virus-1 (HTLV-1). Clinically, ATL is subclassified into four subtypes: smoldering, chronic, lymphomatous, and acute. Two autocrine loops (IL-2/IL-2Ralpha and IL-15/IL-15Ralpha) and one paracrine stimulation loop that involves IL-9 expression by ATL cells and IL-9Ralpha expression on monocytes are required to maintain viability and proliferation in the smoldering and chronic forms of the disease. These assays examined the differential response profiles for the MIPE library of approved and investigational drugs versus an IL2 dependent and independent matched ATL cell line, with the current submission examining the differential response profiles for drugs on an IL2 dependent matched ATL cell line.
# Plate log growing ED40515 +IL2 cells: 1000cells/ well in 5uL phenol red free RPMI +5% FBS +1x p/s, Glutamine using 1536 well white griener tissue culture plates and multidrop cassette acoustic dispensing Columns 1 and 3 DMSO Columns 2 and 4, 9.2 uM Bortezomib Incubate 48 hours for celltiter glo 37C with 5%CO2 and 95% humidity with low evaporation lids Dispense 3 uL per well of cell titer glo with multidrop Incubate for 15 minutes at RT Read on VL/2 using Luminesence Wheel (Filter A)
row,SMILES,Potency
1,Cn1cnc2c(F)c(Nc3ccc(Br)cc3Cl)c(C(=O)NOCCO)cc21,16.6 µM (active)
2,CN([C@@H](Cc1ccc(OS(=O)(=O)c2cccc3cnccc23)cc1)C(=O)N1CCN(c2ccccc2)CC1)S(=O)(=O)c1cccc2cnccc12,6.62 µM (active)
3,O=c1[nH]c(-c2ccc(C(F)(F)F)cc2)nc2c1CSCC2,26.4 µM (active)
4,Cc1ccc2c(c1)C(=O)[C@@]1(O)CCN(c3ccccc3)C1=N2,13.2 µM (active)
5,O=C(c1cc(Cc2n[nH]c(=O)c3ccccc23)ccc1F)N1CCN(C(=O)C2CC2)CC1,16.6 µM (active)
6,Cc1cccc(-c2[nH]c(C(C)(C)C)nc2-c2ccc3nccnc3c2)n1,16.6 µM (active)
7,COc1ccc(C2=N[C@H](c3ccc(Cl)cc3)[C@H](c3ccc(Cl)cc3)N2C(=O)N2CCNC(=O)C2)c(OC(C)C)c1,20.9 µM (active)
8,CC[C@H](Nc1ncnc2nc[nH]c12)c1nc2cccc(F)c2c(=O)n1-c1ccccc1,5.9 µM (active)
9,CNC(=O)c1ccc(N2C(=S)N(c3ccc(C#N)c(C(F)(F)F)c3)C(=O)C2(C)C)cc1F,16.6 µM (active)
10,CCCS(=O)(=O)Nc1ccc(F)c(C(=O)c2c[nH]c3ncc(-c4ccc(Cl)cc4)cc23)c1F,20.9 µM (active)
11,COc1ccc(-c2ccc3c(N4CCOC[C@H]4C)nc(N4CCOC[C@H]4C)nc3n2)cc1CO,0.0935 µM (active)
12,COc1ccc(COc2cc3oc(=O)c4cc(C(C)O)ccc4c3cc2OC)cc1 (stereo not given),18.7 µM (active)
13,C[C@]1(c2nc3c(C(N)=O)cccc3[nH]2)CCCN1,16.6 µM (active)
14,Cc1cc(Nc2nc(N[C@@H](C)c3ncc(F)cn3)ncc2Cl)n[nH]1,0.662 µM (active)
15,O=C1CCCC2=C1C(c1[nH]ncc1Cl)N=C(Nc1nc3ccccc3o1)N2 (stereo not given),29.6 µM (active)
16,NC(=O)C1CCCc2c1[nH]c1ccc(Cl)cc21 (stereo not given),33.2 µM (active)
17,CN(C)c1ccc(C2Nc3ccc4ccccc4c3C3=C2C(=O)CC(C)(C)C3)cc1Br (stereo not given),14.8 µM (active)
18,Nc1nccc(-c2ccc3noc(-c4ccc(Cl)cc4)c3c2)n1,23.5 µM (active)
19,Cc1c(C)c2c(c(C)c1O)CCC(C)(COc1ccc(CC3SC(=O)NC3=O)cc1)O2 (stereo not given),16.6 µM (active)
20,CC(c1cc2ccccc2s1)N(O)C(N)=O (stereo not given),67.9 µM (active)

row,SMILES,Potency
1,C[C@@H]1CN(Cc2ccc(F)cc2)[C@@H](C)CN1C(=O)c1cc2c(C(=O)C(=O)N(C)C)cn(C)c2cc1Cl,16.6 µM (active)
2,Clc1ccc(Nc2nnc(Cc3ccncc3)c3ccccc23)cc1,37.2 µM (active)
3,CCC(C)n1ncn(-c2ccc(N3CCN(c4ccc(OC[C@H]5CO[C@](Cn6cncn6)(c6ccc(Cl)cc6Cl)O5)cc4)CC3)cc2)c1=O (stereo not given in full),1.32 µM (active)
4,CCc1cc(Nc2nccc(-c3c(-c4ccc(OC)c(C(=O)Nc5c(F)cccc5F)c4)nc4ccccn34)n2)c(OC)cc1N1CCC(N2CCN(S(C)(=O)=O)CC2)CC1,1.66 µM (active)
5,CCC(C)N(C)C(=O)c1cc2ccccc2c(-c2ccccc2Cl)n1 (stereo not given),11.8 µM (active)
6,CCCc1nn(C)c2c(=O)[nH]c(-c3cc(S(=O)(=O)N4CCN(C)CC4)ccc3OCC)nc12,37.2 µM (active)
7,CN(C(=O)c1ccc(F)cc1C(F)(F)F)C1CCN(c2nnc(-c3ccnn3C)c3ccccc23)CC1,2.96 µM (active)
8,CCC(=O)N[C@H]1CC[C@H](C(=O)N(C)c2ccc(-c3nc4ccccc4o3)cc2)C1,3.32 µM (active)
9,Nc1nc2[nH]cc(CCc3ccc(C(=O)N[C@@H](CCC(=O)O)C(=O)O)cc3)c2c(=O)[nH]1,0.0296 µM (active)
10,O=C(C=Cc1ccc(/C=C/C(=O)Nc2ccc(C3=NCCN3)cc2)cc1)Nc1ccc(C2=NCCN2)cc1,2.09 µM (active)
11,Cc1cc([C@@H](C)Nc2ccccc2C(=O)O)c2nc(N3CCOCC3)cc(=O)n2c1,1.05 µM (active)
12,N#Cc1ccc(C(c2ccc(C#N)cc2)n2cncn2)cc1,10.5 µM (active)
13,CS(=O)(=O)c1cccc(CNc2nc(Nc3ccc4c(c3)CCC(=O)N4)ncc2C(F)(F)F)c1,3.32 µM (active)
14,Nc1cccc(S(=O)(=O)N2CCCN(S(=O)(=O)c3ccc4c(c3)OCCO4)CC2)c1,16.6 µM (active)
15,Cc1cc(-c2nnc3n2CCCCC3)c(C)n1-c1ccc(F)cc1,11.8 µM (active)
16,Cc1cc(SCc2sc(-c3ccc(C(F)(F)F)cc3)nc2C)ccc1OCC(=O)O,26.4 µM (active)
17,O=C(Nc1nc2ccccc2n1CCN1CCOCC1)c1cccc([N+](=O)[O-])c1,10.5 µM (active)
18,CNCc1ccc(-c2[nH]c3cc(F)cc4c3c2CCNC4=O)cc1,20.9 µM (active)
19,COc1cc2nccc(Oc3ccc(NC(=O)NC4CC4)c(Cl)c3)c2cc1C(N)=O,20.9 µM (active)
20,Cc1cccc(-c2nn(C(=S)Nc3ccccc3)cc2-c2ccnc3ccccc23)n1,2.35 µM (active)
